LmPK inh = blocks Leishmania mexicana pyruvate kinase activity. Potency, µM (highest dose often 57.5 µM), inactives show at the top dose activity change, negative = inhibition, usual class: inhibitors. 290,000 compounds, 0.37% hits. purified LmPK, Kinase-Glo ATP luminescence, 1 h; further: potency means the concentration at half of the fitted maximal effect; on the % scale 0 is the no-effect control and ±100 the full control effect
Target sequence (Q27686 whole entry, looked up): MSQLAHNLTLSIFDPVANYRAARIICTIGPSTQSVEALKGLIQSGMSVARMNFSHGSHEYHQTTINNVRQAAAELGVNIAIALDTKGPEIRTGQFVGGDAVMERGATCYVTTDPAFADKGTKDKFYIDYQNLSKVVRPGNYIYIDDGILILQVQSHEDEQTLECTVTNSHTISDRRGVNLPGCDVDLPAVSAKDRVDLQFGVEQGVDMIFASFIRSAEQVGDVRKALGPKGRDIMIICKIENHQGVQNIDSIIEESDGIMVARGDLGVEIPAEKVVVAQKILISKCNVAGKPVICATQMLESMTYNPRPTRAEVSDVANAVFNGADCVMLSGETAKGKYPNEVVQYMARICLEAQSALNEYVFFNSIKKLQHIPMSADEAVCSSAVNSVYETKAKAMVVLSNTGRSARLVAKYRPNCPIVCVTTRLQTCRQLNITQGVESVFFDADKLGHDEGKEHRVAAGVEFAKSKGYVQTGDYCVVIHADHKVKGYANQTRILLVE
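Purified LmPK (0.1 nM) converted ADP (0.1 mM) to ATP with PEP (0.5 mM) in imidazole buffer pH 7.2 with KCl and MgCl2, 1 h at room temperature. ATP was read by Kinase-Glo luminescence; data normalized to uninhibited and no-enzyme controls.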
Shiga toxin inh = blocks Shiga toxin action in Vero cells; 290,000 compounds, 9.2% hits; Vero cells, Shiga toxin protein synthesis inhibition reporter; inhibition, % at 38.7 µM; in the data active means inhibition mostly above about 28%, no sharp cut-off; inactive means mostly below about 43%; further: 0% is about no effect
Sm TGR block = S. mansoni TGR enzyme inhibition | Q962Y6 | purified TGR, DTNB reduction, TNB absorbance 405 nm | Potency, µM (doses to about 114 µM), inactives show at the top dose activity change, negative = inhibition, hits mostly inhibitors | 360,000 compounds, 3% hits | AID 485364; further: potency means the concentration at half of the fitted maximal effect; on the % scale 0 is the no-effect control and ±100 the full control effect; nearly all actives have a fitted effect of over 60% in size
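Kinetic colorimetric format: TGR-catalysed, NADPH-driven DTNB reduction monitored via TNB absorbance. Enzyme dispensed at 20 nM; compound exposure 15 min at room temperature before reaction start.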
Tb PYK inh = inhibitors of Trypanosoma brucei pyruvate kinase; TbPYK enzyme, Kinase-Glo Plus ATP luminescence, 45 min; Potency, µM (top dose mostly 76.8 µM), for inactives: at the top dose activity, negative = inhibition, hits mostly inhibitors; 410,000 compounds, 0.12% hits; AID 624173; Q57TT1; further: potency means the concentration at half of the fitted maximal effect; on the % scale 0 is the no-effect control and ±100 the full control effect; nearly all actives have a fitted effect of over 50% in size
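Screened from lowest to highest concentration, compounds were pinned into TbPYK/substrate mixtures, and ADP (130 uM final) was added. Plates sat at room temperature for 45 min prior to Kinase-Glo Plus detection by luminescence.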
Cycloheximide cs = counter-screen hit for Shiga toxin inhibitors, cycloheximide | cell reporter, cycloheximide protein synthesis inhibition counterscreen | 300,000 compounds, 12% hits | max response, %; in the data active means max response mostly above about 13%, no sharp cut-off; inactive means mostly below about 14%; further: read at 38.3 µM for the half of the compounds with a filed dose; 0% is about no effect
FBPA Giardia inh = Giardia lamblia aldolase inhibition | Potency, µM (highest dose often 59.6 µM), for the others: top-dose activity, negative = inhibition, hits mostly inhibitors | purified Giardia FBPA | 290,000 compounds, 0.71% hits; further: potency means the concentration at half of the fitted maximal effect; on the % scale 0 is the no-effect control and ±100 the full control effect; nearly all actives have a fitted effect of over 55% in size
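Giardia FBPA (40 nM reagent) was preincubated 10 min at RT with compound (up to 57.5 uM final), then substrate plus GAPDH/TPI/NAD/arsenate coupling system with diaphorase/resazurin was added; resorufin fluorescence (525/598 nm) was read after 20 min.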
The depositor's hits bear a star; i = inactive; ? = inconclusive; . = no result shown; + = active, no number; [ ] = another dose, or the depositor's remark. Only a selection was taken, and hits are over-represented in it overall. Unless noted, the call rests on the fitted dose curve; in most records, active means well fitted curve in the direction sought with a large enough effect; inconclusive means small, poorly fitted or top-dose-only effect, or another doubt; inactive means no such curve, though single readings can be large; an effect the other way counts as inactive or inconclusive.

SMILES	LmPK inh	Shiga toxin inh	Sm TGR block	Tb PYK inh	Cycloheximide cs	FBPA Giardia inh
O=C(C=Cc1ccco1)c1ccc([N+](=O)[O-])cc1	.	.	.	-5%	.	.
COc1cccc(CNC(=O)Cn2ncn3cccc3c2=O)c1OC	0%	26*	-11%	4%	11*	2%
CCOC(=O)/C(C#N)=C1\SS/C(=C(/C#N)C(=O)OCC)S1	-12%	50*	-29%	.	35*	?
O=C(CCN1C(=O)c2ccccc2S1(=O)=O)Nc1nc2c(s1)CCCC2	4%	122*	-28%	-5%	18*	-6%
Cc1nncn1-c1ccc(C(=O)Nc2cc(F)ccc2F)cc1	.	.	5%	1%	.	.
COc1cccc(-c2cn3c(n2)sc2cc(C(=O)NCc4ccccc4F)ccc23)c1	.	.	7%	5%	.	.
CC(=O)Nc1ccc(OS(=O)(=O)c2ccc(Cl)cc2)cc1	1%	40*	10%	4%	12	1%
CC(=O)Nc1ccc(/C(C)=N/NC(=O)c2ccccc2Cl)cc1	-2%	50*	3%	8%	29*	0%
Fc1ccc(-n2cc(-c3ccccc3)c3c(NC4CCCCC4)ncnc32)cc1	.	.	2%	-5%	.	.
CC(=O)NS(=O)(=O)c1ccc(NC(=S)NC(=O)c2ccco2)cc1	-6%	14	0%	-3%	14	-17%
O=C(NC1CCCCCC1)c1c(O)c2ccccc2[nH]c1=O	-3%	84*	7%	2%	25*	-13%
COc1ccc2nc(NC(=O)C34CC5CC(CC(NC(C)=O)(C5)C3)C4)sc2c1	-7%	45*	-9%	-2%	49*	.
COc1ccc(NC(=O)CCCn2c(=O)c3sccc3n(Cc3ccccc3)c2=O)cc1	6%	9	1%	0%	26*	14%
CC1(C)CC(=O)C(C=Nc2cccc(/N=C/C3=C(O)CC(C)(C)CC3=O)n2)=C(O)C1	11%	-3	5%	.	-4	1%
Cc1ccc(CNC(=O)c2c(-c3ccccc3Cl)noc2C)cc1	-4%	-6	-27%	1%	-4	-3%
CCc1ccc([C@@H]2C[C@H]3[C@@H](CN2S(=O)(=O)c2ccc(C)cc2)C(=O)C[C@@H](c2cccc(Cl)c2)N3S(=O)(=O)c2ccc(C)cc2)cc1	.	.	.	7%	.	.
Cc1noc(/C=C/c2ccco2)c1S(=O)(=O)N1CCC(C(=O)N2CCc3ccccc3C2)CC1	4%	47*	11µM*	-3%	19*	-4%
CNc1cc([N+](=O)[O-])ccc1N/C=C/C(=O)c1ccc2c(c1)OCO2	5%	124*	-15%	-2%	76*	1%
COc1ccc(CCNC(=O)CCc2cn(Cc3ccc(C)cc3)c3ccccc23)c(OC)c1OC	.	.	0%	2%	.	.
O=C1C=CC2=C3c4cc(O)c(O)cc4CC3(O)COC2=C1O (centres undefined)	.	.	.	?	.	11µM*
COc1ccc(-n2ccnc(NCc3ccccc3OC)c2=O)cc1	.	.	-6%	0%	.	.
CC(=O)c1cnc(Nc2cccc(C)c2)s1	-24%	119*	-1%	-13%	48*	-7%
COCC(=O)N(Cc1cc2cc(C)ccc2[nH]c1=O)c1ccccc1	0%	22	8%	0%	12*	4%
CCN(CC)CCN(C(=O)c1ccco1)c1nc2c(C)c(C)ccc2s1	.	.	-3%	-3%	.	.
Cc1ccc(NC(=O)c2ccc(C)c(S(=O)(=O)N3CCCCCC3)c2)cc1	.	.	16%	-1%	.	.
SMILES	LmPK inh	Shiga toxin inh	Sm TGR block	Tb PYK inh	Cycloheximide cs	FBPA Giardia inh
CC(C)(C)c1ccc(O)c(N=Cc2cc(Br)ccc2O)c1	-1%	31*	-16%	?	20*	-5%
O=C(NCCc1ccccc1)c1c(F)cccc1F	1%	99*	17%	-9%	39*	3%
COCCC1CCCCN1C(=O)c1cc(COc2ccc(C)nc2)on1 (centres undefined)	9%	45	6%	12%	49*	-5%
C#CCOCCOCCOCCNc1nc(N2CCN(C(=O)[C@H](CCCCN)n3cc([C@@H](N)C(C)CC)nn3)CC2)nc(N2CCN(C(=O)[C@H](CCCCN)n3cc([C@@H](N)CC(C)C)nn3)CC2)n1 (some centres undefined)	5%	-8	40µM*	2%	2	-1%
COc1ccccc1-n1nc(-c2ccccc2)c2cnc3c(F)cc(F)cc3c21	.	.	-5%	-4%	.	.
O=C(Cc1ccccc1)Nc1cc2c(cc1Cl)OCCCO2	-1%	75*	-32%	4%	59*	1%
CSc1ccc(-c2nc(CSCC(=O)NC3CC3)c(C)o2)cc1	1%	27*	-21%	3%	20*	-17%
CSC1=NC(C)(C)C=C(/C=C/c2ccc(Cl)cc2)N1	5%	10	5µM*	2%	15	-4%
O=C(NC(=S)NCCC1=CCCCC1)c1cncc(Br)c1	2%	+	-14%	-6%	18*	5%
CN1N=C(C(C)(C)C)CSC1=Nc1ccc(F)cc1	-4%	36	-1%	2%	19*	1%
COCCn1c(-c2ccc(OC)cc2)nc2oc3cc(OC)ccc3c(=O)c2c1=O	-1%	-10	5%	-4%	2	2%
COCC1CCCCN1C(=O)c1ccc2oc(CCCc3ccccc3)nc2c1 (centres undefined)	10%	61*	0%	-2%	37*	5%
NS(=O)(=O)c1ccc(CCNc2ccnc3cc(Cl)ccc23)cc1	6%	-13	5%	-2%	32*	-2%
COc1ccc(S(=O)(=O)N2CCN(CC(=O)Nc3ccc(Cl)c(C(F)(F)F)c3)CC2)cc1	.	.	13%	1%	.	.
CCOn1c(=O)c(-c2ccc(Br)cc2)[n+]([O-])c2ccccc21	3%	22	-10%	-3%	9	7%
Cc1ccccc1-n1c(C)nnc1SCc1nc2ccccc2s1	-3%	91*	9%[11.4 µM]	0%	33*	4%
COc1cc(NC(=O)CSc2nc(C)c(C(=O)Nc3ccccc3)c(-c3ccc(OC)c(OC)c3)c2C#N)c(OC)cc1Cl	.	.	0%	-25%	.	.
Nc1nonc1-c1noc(COc2ccccc2Cl)n1	-9%	83*	1%	2%	23*	1%
CCCC(C(=O)NNC(=O)c1cc(C)oc1C)c1ccccc1 (centres undefined)	.	.	.	-2%	.	.
CCOc1ccccc1C(=O)Oc1c(S(=O)(=O)c2ccc(C)cc2)c(C)nn1-c1ccccc1	.	.	-1%	-4%	.	.
CCn1cc([N+](=O)[O-])c(C(=O)Nc2nc3ccc(OC)cc3s2)n1	1%	41	.	3%	15*	18%
O=C(Nc1cccnc1)c1ccc2ccccc2c1O	-8%	39*	-24%	0%	33*	-30%
COc1ccccc1CCNC(=O)C(=O)c1cn(CC(=O)N2CCCC2)c2ccccc12	-12%	64*	1%	0%	33*	19%
COc1cc(NC(=O)c2cc3ccccc3cc2O)c(OC)cc1Cl	4%	63*	-13%	-8%	19*	-14%
COc1ccc(NC(=O)COc2ccc(-n3cnnn3)cc2)cc1OC	.	.	1%	-15%	.	.
CN(C)S(=O)(=O)c1ccc(Cl)c(NC(=O)COC(=O)/C=C/c2ccco2)c1	5%	17	35µM*	-9%	-1	3%

Source: PubChem
